Test results: PubChem BioAssay (EPA / NIEHS)
“And” between values parts separate entries of the source, which are not always exact repeats. Equal entries are not always repeated. Records with an inconclusive call do not appear. The source made the active and inactive calls. How the source made its calls, unless noted: active means hit-call score of the fitted dose curve at least 0.9, where 1 is the maximum; inactive means score below 0.9.

Assays:
[1] = ACEA_ER_80hr: ACEA Biosciences xCELLigence Real-Time Cell Analysis on Estrogen Receptor Agonism for Proliferation (AID 2282667; active means hit-call score of the fitted dose curve at least 0.9, where 1 is the maximum); conditions: T47D proliferation, impedance (xCELLigence), 80 h
Procedure, shortened: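 T47D human breast cells were seeded on electrode plates, monitored overnight, then exposed continuously to compounds in eight-point 1:4 dilutions from 100 uM (max 0.5% DMSO). Impedance-based growth was read at 80 h, fitted upward relative to DMSO.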

[2] = APR_HepG2_CellCycleArrest_24hr: Apredica 24-hour HepG2 Assay for Cell Cycle Arrest (AID 2282905); conditions: imaging, actives raise or lower the signal;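 further: cell cycle arrest scored as ratio of 2N to 4N nuclear DNA content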
Procedure, shortened: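 Step one: dose HepG2 with test compounds, 0.39–200 uM, 0.5% DMSO, 24 hr. Step two: fix, permeabilize, stain nuclei with Hoechst 33342. Step three: image six fields per well at 20x, quantify DNA content, fit bidirectionally relative to DMSO.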

[3] = APR_HepG2_NuclearSize_24hr: Apredica 24-hour HepG2 Assay for Nuclear Size (AID 2282907); conditions: high-content imaging, actives raise or lower the signal
Procedure, shortened: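 After fixation and permeabilization, 24-hr-treated HepG2 cells were stained with Hoechst 33342 and imaged on an ArrayScan (20x). Doses spanned 0.39–200 uM in duplicate. Nuclear diameter changes in either direction were fitted relative to 0.5% DMSO controls.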

[4] = APR_HepG2_CellLoss_24hr: Apredica 24-hour HepG2 Assay for Cell Loss (AID 2282908); conditions: high-content imaging;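 on AC50: fit in both directions so a hit may be cell loss or gain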
Procedure, shortened: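 Duplicate wells received compound at ten concentrations (0.39–200 uM; final DMSO 0.5% v/v). After fixation with formaldehyde, nuclei stained with Hoechst 33342 were imaged at 20x. Loss or gain of cell count was fitted relative to DMSO controls.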

[5] = APR_HepG2_MicrotubuleCSK_24hr: Apredica 24-hour HepG2 Assay for Microtubule CSK Stabilty (AID 2282909); conditions: HepG2 microtubule cytoskeleton imaging, actives raise or lower the signal
Procedure, shortened: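 Microtubule stability is scored from tubulin immunofluorescence in fixed HepG2 cells imaged at 20x. Cells receive ten compound concentrations up to 200 uM for 24 h; taxol and DMSO serve as positive and negative controls.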

[6] = APR_HepG2_MitoticArrest_24hr: Apredica 24-hour HepG2 Assay for Mitotic Arrest (AID 2282910); conditions: high-content imaging, actives raise or lower the signal
Procedure, shortened: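 Treatment lasted 24 hr in the human HepG2 line at 0.39–200 uM, solvent held at 0.5% DMSO. Fixed cells were stained with Hoechst 33342 and anti-phospho-histone H3, imaged at 20x, and analysed by gain- or loss-of-signal fitting against DMSO.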

[7] = APR_HepG2_MitoMembPot_24hr: Apredica 24-hour HepG2 Assay for Mitochondrial Membrane Potential (AID 2282911); conditions: imaging, actives raise or lower the signal
Procedure, shortened: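 HepG2 human liver cells were exposed 24 hr to compounds at 0.39–200 uM (final DMSO 0.5% v/v) in duplicate. MitoTracker Red CMXRos (250 nM, 30 min) was loaded before formaldehyde fixation; fluorescence was imaged by ArrayScan HCS and fitted bidirectionally versus DMSO.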

[8] = APR_HepG2_MitoMass_24hr: Apredica 24-hour HepG2 Assay for Mitochondrial Mass (AID 2282912); conditions: high-content imaging, actives raise or lower the signal
Procedure, shortened: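 Readout: fluorescence of MitoTracker Red CMXRos (250 nM, added 30 min pre-fixation) in fixed HepG2 cells imaged by HCS. Exposure lasted 24 hr at 0.39–200 uM; increases and decreases were both fitted relative to DMSO.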

[9] = APR_HepG2_p53Act_24hr: Apredica 24-hour HepG2 Assay for p53 Activation (AID 2282913); conditions: high-content imaging, actives raise or lower the signal;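 further: p53 protein immunofluorescence averaged per cell in HepG2 with Hoechst nuclei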
Procedure, shortened: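 HepG2 cells exposed 24 hr to compounds at 0.39–200 uM (10 concentrations, duplicate), final DMSO 0.5% v/v. After formaldehyde fixation and Triton permeabilization, p53 was immunolabeled (sheep anti-p53, Cy5 secondary) with Hoechst 33342 nuclear counterstain, then imaged by high-content fluorescence microscopy.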

[10] = APR_HepG2_CellCycleArrest_72hr: Apredica 72-hour HepG2 Assay for Cell Cycle Arrest (AID 2282914); conditions: high-content imaging, actives raise or lower the signal
Procedure, shortened: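 HepG2 cells were exposed to compounds at 0.39–200 uM (0.5% v/v DMSO final, duplicates) for 72 hr, fixed in 3.7% formaldehyde, permeabilized and stained with Hoechst 33342. Nuclear DNA content was quantified by high-content imaging; gain or loss of signal was fitted bidirectionally against DMSO.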

[11] = APR_HepG2_CellLoss_72hr: Apredica 72-hour HepG2 Assay for Cell Loss (AID 2282915); conditions: high-content imaging
Procedure, shortened: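 HepG2 cells were exposed for 72 hr to compounds at 0.39–200 uM (ten concentrations, duplicate) in 0.5% v/v final DMSO. Nuclei were stained with Hoechst 33342 after 3.7% formaldehyde fixation, imaged at 20x, and counted; fits bidirectional versus DMSO.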

[12] = APR_HepG2_CellCycleArrest_1hr: Apredica 1-hour HepG2 Assay for Cell Cycle Arrest (AID 2282666); conditions: high-content imaging, actives raise or lower the signal
Procedure, shortened: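 Cell cycle arrest scored from nuclear DNA content (Hoechst 33342) using high-content imaging of fixed HepG2 cells after 1 h treatment across 0.39–200 uM, in duplicate. Gain or loss fitted relative to 0.5% DMSO.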

[13] = APR_HepG2_CellLoss_1hr: Apredica 1-hour HepG2 Assay for Cell Loss (AID 2282668); conditions: high-content imaging;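 further: curves fitted both ways against DMSO so gain or loss of cells counts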
Procedure, shortened: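 Cell number comes from high-content imaging of Hoechst-labelled nuclei in fixed HepG2 cells. Cells were exposed for 1 h to ten concentrations from 0.39 to 200 uM in 0.5% DMSO. Gain or loss was fitted against DMSO controls.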

[14] = APR_HepG2_MicrotubuleCSK_1hr: Apredica 1-hour HepG2 Assay for Microtubule CSK Stabilty (AID 2282669); conditions: HepG2 microtubule cytoskeleton imaging, actives raise or lower the signal
Procedure, shortened: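 Alpha-tubulin immunofluorescence, imaged by automated high-content microscopy with Hoechst nuclear segmentation, measured cytoskeletal change after 1 h dosing of HepG2 at 0.39–200 uM in 0.5% DMSO. Activity fitted in both directions relative to DMSO.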

[15] = APR_HepG2_NuclearSize_1hr: Apredica 1-hour HepG2 Assay for Nuclear Size (AID 2282670); conditions: high-content imaging, actives raise or lower the signal
Procedure, shortened: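 Nuclear size measured by high-content imaging of Hoechst 33342 nuclear stain after formaldehyde fixation; human HepG2 line exposed 1 hr to compounds at 0.39–200 uM in 0.5% DMSO, with bidirectional curve fitting relative to DMSO.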

[16] = APR_HepG2_MitoticArrest_1hr: Apredica 1-hour HepG2 Assay for Mitotic Arrest (AID 2282672); conditions: high-content imaging, actives raise or lower the signal
Procedure, shortened: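 Ten-point concentration series (0.39 to 200 uM, duplicates, 0.5% v/v DMSO) applied to human HepG2 liver cells for 1 hr. High-content imaging of phospho-histone H3 and Hoechst-stained nuclei after fixation and permeabilization; DMSO-normalised bidirectional fit.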

[17] = APR_HepG2_P-H2AX_1hr: Apredica 1-hour HepG2 Assay for H2AX Phosphorylation (AID 2282673); conditions: high-content imaging, actives raise or lower the signal
Procedure, shortened: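 Phospho-H2A.x immunofluorescence (1:200, FITC secondary) plus Hoechst nuclear stain, quantified by high-content imaging in HepG2 after 1 hr compound exposure. Ten concentrations, 0.39 to 200 uM, in duplicate with 0.5% DMSO; fit both directions against DMSO.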

[18] = APR_HepG2_MitoMass_1hr: Apredica 1-hour HepG2 Assay for Mitochondrial Mass (AID 2282674); conditions: high-content imaging, actives raise or lower the signal
Procedure, shortened: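 Mitochondrial mass is taken from MitoTracker Red CMXRos (250 nM, 30 min, pre-fixation) fluorescence imaged at 20x in HepG2 cells. Exposure lasted 1 hr across ten concentrations, 0.39 to 200 uM, 0.5% DMSO; DMSO baseline, bidirectional fitting.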

[19] = APR_HepG2_MitoMembPot_1hr: Apredica 1-hour HepG2 Assay for Mitochondrial Membrane Potential (AID 2282675); conditions: imaging, actives raise or lower the signal
Procedure, shortened: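 Mitochondrial membrane potential read as MitoTracker Red CMXRos intensity by automated imaging of fixed HepG2 cells. Dye at 250 nM for 30 min pre-fixation; compounds 0.39 to 200 uM for 1 hour, duplicate wells, 0.5% DMSO.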

[20] = APR_HepG2_StressKinase_1hr: Apredica 1-hour HepG2 Assay for Stress Kinase (AID 2282906); conditions: HepG2 stress kinase (phospho-c-Jun) imaging, actives raise or lower the signal
Procedure, shortened: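 High-content imaging of phospho-c-Jun immunostaining (with Hoechst nuclear identification) after a 1 h exposure of HepG2 cells to 10 concentrations from 0.39 to 200 uM, final DMSO 0.5%. Fitted bidirectionally against DMSO.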

Measured: AC50

CCCCCCCCCC[N+](C)(C)CCCCCCCCCC
active: [2] 43 µM | [4] 4.36 µM | [5] 10.9 µM | [6] 4.34 µM | [7] 26 µM | [10] 48.2 µM | [11] 3.25 µM
inactive: [1] | [3] | [8] | [9]

ClC1=C(Cl)[C@]2(Cl)[C@@H]3[C@@H](Cl)[C@H]4O[C@H]4[C@@H]3C1(Cl)C2(Cl)Cl
inactive: [1] | [3] | [7] | [8]
active: [2] 80.1 µM | [4] 81.7 µM | [5] 82.1 µM | [6] 66.5 µM | [9] 87.7 µM | [10] 86.3 µM | [11] 75.4 µM

CCSC(=O)N(CC)C1CCCCC1
not listed: [1] | [9]
inactive: all other assays above

Cc1ccccc1CO[C@@H]1C[C@@]2(C(C)C)CC[C@]1(C)O2
active: [2] 79.8 µM
not listed: [1] | [9] | [10]
inactive: all other assays above

CN(C)c1nc(=O)n(C2CCCCC2)c(=O)n1C
not listed: [1] | [9] | [10]
inactive: all other assays above

C[C@]12CCC(=O)C=C1CC[C@@H]1[C@@H]2CC[C@]2(C)C(=O)CC[C@@H]12
active: [1] 50 µM and 9.92 µM
inactive: [2] | [3] | [4] | [5] | [6] | [7] | [8] | [9] | [10] | [11]

Oc1ccc(Cl)cc1Cl
inactive: [1] | [2] | [3] | [4] | [5] | [6] | [7] | [8] | [9] | [11]

CCOP(=S)(OCC)SCSC(C)(C)C
active: [7] 0.0494 µM
inactive: [1] | [2] | [3] | [4] | [5] | [6] | [8] | [9] | [10] | [11]

Oc1c(Cl)c(Cl)c(Cl)c(Cl)c1Cl
inactive: [1] | [3] | [4] | [5] | [6] | [7] | [8] | [9]
active: [2] 86.7 µM | [10] 60.8 µM | [11] 55.9 µM

NS(=O)(=O)C(F)(F)C(F)(F)C(F)(F)C(F)(F)C(F)(F)C(F)(F)C(F)(F)C(F)(F)F
inactive: [1] | [3] | [5] | [6] | [8]
active: [2] 62.5 µM | [4] 93.4 µM | [7] 72.5 µM | [9] 101 µM | [10] 46.1 µM | [11] 63.4 µM

Cc1ccccc1O
inactive: [1] | [2] | [3] | [4] | [5] | [6] | [7] | [8] | [9] | [10] | [11]

O=S(=O)(O)C(F)(F)C(F)(F)C(F)(F)C(F)(F)C(F)(F)C(F)(F)F
inactive: [1] | [2] | [3] | [4] | [5] | [6] | [7] | [8] | [9] | [10] | [11]

CCOC(=O)C(O)(c1ccc(Cl)cc1)c1ccc(Cl)cc1
active: [2] 54.1 µM | [3] 72.9 µM | [4] 72.3 µM | [5] 89.7 µM | [6] 70.5 µM | [7] 7.9 µM | [8] 59.5 µM | [9] 82.7 µM | [10] 44.7 µM | [11] 69.6 µM
inactive: [1]

Cc1cc(-c2ccc(N)c(C)c2)ccc1N
inactive: [2] | [3] | [4] | [5] | [6] | [7] | [8] | [9] | [11]
active: [1] 27 µM and 9.92 µM | [10] 66.7 µM

ClC(Cl)=C(c1ccc(Cl)cc1)c1ccc(Cl)cc1
inactive: [1] | [2] | [3] | [5]
active: [4] 55.3 µM | [6] 60.7 µM | [7] 23.2 µM | [8] 50.4 µM | [9] 57.2 µM | [10] 17 µM | [11] 50 µM

C[C@]12CCC(=O)C=C1CC[C@@H]1[C@@H]2CC[C@@]2(C)[C@H]1CC[C@]2(C)O
active: [1] 45.5 nM and 64.3 nM and 5.3 µM
inactive: [2] | [3] | [4] | [5] | [6] | [7] | [8] | [9] | [10] | [11]

O=C(NC(=O)c1cc(F)c(F)cc1Cl)Nc1cc(F)ccc1N1CCC(C(=O)O)CC1
inactive: [1] | [2] | [3] | [4] | [5] | [6] | [7] | [8] | [9] | [10] | [11]
